Assay [1] concerns PRMT1 (protein arginine N-methyltransferase 1). The assay can be described thus: PRMT1 binders on small-molecule microarrays, primary screen, biochemical, small-molecule microarray, 635 nm fluorescence (AID 1088).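 Also: binding of Prmt1 protein to compounds spotted on small-molecule microarray slides.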 Particulars: small-molecule microarray binding, higher = more signal.
Assay [2] can be described thus: yeast growth modulation, basal conditions, primary screen, YJM789 clinical isolate, OD600, 24 h (AID 1089).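 Also: growth of clinical yeast isolate S. cerevisiae YJM 789 seeded 1000 cells per well; test concentration not given here.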 Particulars: S. cerevisiae YJM789 growth, higher = more signal, called active from +8 up or from −8 down.
Assay [3] is described as follows: fission yeast growth modulation, primary screen, strain 972, OD600, 24 h, no modulator (AID 1090).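 Also: basal condition with compound alone and no growth modifier present; test concentration not given here.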 Particulars: S. pombe 972 growth, higher = more signal, called active from +8 up or from −8 down.
The nature of assay [4]: S. cerevisiae growth modulation with rapamycin, primary screen, strain BY4716, OD600, 96 h (AID 1091). Also: test concentration not given here. Particulars: higher = more signal, called active from +8 up or from −8 down.
Assay [5] concerns the target Torsin-1A-interacting protein 2 (Homo sapiens) (UniProt Q8NFQ8). The assay can be described thus: LULL1 binders on small-molecule microarray, primary screen, cell lysate, human LULL1 lysate, 635/667 nm fluorescence (AID 1092).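 Also: probe is lysate of COS7 cells overexpressing human LULL1; score merges per-feature 667 nm fluorescence with signal-to-noise.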 Particulars: hLULL1 lysate binding, 635 nm fluorescence, higher = more signal.
Assay [6] in a line: E. coli growth modulation, two-sided OD650, primary screen, E. coli filamentation project, strain DRC41, 24 h (AID 1093).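 Also: MC1000 strain lacking acrAB efflux and sulA so SOS filamentation is blocked; test concentration not given here.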 Particulars: OD650, 24 h, higher = more signal, called active from +8 up or from −8 down.
The nature of assay [7]: small-molecule microarray binders of probe aLefty2, primary screen, biochemical, biotinylated probe, 635/667 nm fluorescence (AID 1094).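 Also: score merges spot fluorescence near 667 nm with spot signal-to-noise ratio.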 Particulars: higher = more signal.
In assay [8] the test system is Noggin (protein binding on small-molecule microarray). The assay can be described thus: Noggin binders on small-molecule microarray, primary screen, biochemical, 635/667 nm fluorescence (AID 1095).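 Also: score merges 667 nm feature fluorescence with signal to noise over triplicate slides.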 Particulars: 635 nm fluorescence, higher = more signal.
Assay [9] addresses Neurogenic locus notch homolog protein 3 (Homo sapiens) (UniProt Q9UM47). The assay can be described thus: NOTCH3 binders on small-molecule microarray, primary screen, biochemical, 635/667 nm fluorescence (AID 1096). Particulars: NOTCH3 binding, 635 nm fluorescence, higher = more signal.
Assay [10] in a line: small-molecule microarray binders of probe aEGFR, primary screen, biochemical, biotinylated probe, 635/667 nm fluorescence (AID 1097).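 Also: probe is a biotinylated anti-EGFR antibody binding compounds printed on slides; score combines fluorescence near 667 nm and signal to noise of each spot.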 Particulars: higher = more signal.

Calls of active or inactive are those of the source.

Neurogenic locus notch homolog protein 3 (Homo sapiens), sequence (Q9UM47 whole entry, looked up): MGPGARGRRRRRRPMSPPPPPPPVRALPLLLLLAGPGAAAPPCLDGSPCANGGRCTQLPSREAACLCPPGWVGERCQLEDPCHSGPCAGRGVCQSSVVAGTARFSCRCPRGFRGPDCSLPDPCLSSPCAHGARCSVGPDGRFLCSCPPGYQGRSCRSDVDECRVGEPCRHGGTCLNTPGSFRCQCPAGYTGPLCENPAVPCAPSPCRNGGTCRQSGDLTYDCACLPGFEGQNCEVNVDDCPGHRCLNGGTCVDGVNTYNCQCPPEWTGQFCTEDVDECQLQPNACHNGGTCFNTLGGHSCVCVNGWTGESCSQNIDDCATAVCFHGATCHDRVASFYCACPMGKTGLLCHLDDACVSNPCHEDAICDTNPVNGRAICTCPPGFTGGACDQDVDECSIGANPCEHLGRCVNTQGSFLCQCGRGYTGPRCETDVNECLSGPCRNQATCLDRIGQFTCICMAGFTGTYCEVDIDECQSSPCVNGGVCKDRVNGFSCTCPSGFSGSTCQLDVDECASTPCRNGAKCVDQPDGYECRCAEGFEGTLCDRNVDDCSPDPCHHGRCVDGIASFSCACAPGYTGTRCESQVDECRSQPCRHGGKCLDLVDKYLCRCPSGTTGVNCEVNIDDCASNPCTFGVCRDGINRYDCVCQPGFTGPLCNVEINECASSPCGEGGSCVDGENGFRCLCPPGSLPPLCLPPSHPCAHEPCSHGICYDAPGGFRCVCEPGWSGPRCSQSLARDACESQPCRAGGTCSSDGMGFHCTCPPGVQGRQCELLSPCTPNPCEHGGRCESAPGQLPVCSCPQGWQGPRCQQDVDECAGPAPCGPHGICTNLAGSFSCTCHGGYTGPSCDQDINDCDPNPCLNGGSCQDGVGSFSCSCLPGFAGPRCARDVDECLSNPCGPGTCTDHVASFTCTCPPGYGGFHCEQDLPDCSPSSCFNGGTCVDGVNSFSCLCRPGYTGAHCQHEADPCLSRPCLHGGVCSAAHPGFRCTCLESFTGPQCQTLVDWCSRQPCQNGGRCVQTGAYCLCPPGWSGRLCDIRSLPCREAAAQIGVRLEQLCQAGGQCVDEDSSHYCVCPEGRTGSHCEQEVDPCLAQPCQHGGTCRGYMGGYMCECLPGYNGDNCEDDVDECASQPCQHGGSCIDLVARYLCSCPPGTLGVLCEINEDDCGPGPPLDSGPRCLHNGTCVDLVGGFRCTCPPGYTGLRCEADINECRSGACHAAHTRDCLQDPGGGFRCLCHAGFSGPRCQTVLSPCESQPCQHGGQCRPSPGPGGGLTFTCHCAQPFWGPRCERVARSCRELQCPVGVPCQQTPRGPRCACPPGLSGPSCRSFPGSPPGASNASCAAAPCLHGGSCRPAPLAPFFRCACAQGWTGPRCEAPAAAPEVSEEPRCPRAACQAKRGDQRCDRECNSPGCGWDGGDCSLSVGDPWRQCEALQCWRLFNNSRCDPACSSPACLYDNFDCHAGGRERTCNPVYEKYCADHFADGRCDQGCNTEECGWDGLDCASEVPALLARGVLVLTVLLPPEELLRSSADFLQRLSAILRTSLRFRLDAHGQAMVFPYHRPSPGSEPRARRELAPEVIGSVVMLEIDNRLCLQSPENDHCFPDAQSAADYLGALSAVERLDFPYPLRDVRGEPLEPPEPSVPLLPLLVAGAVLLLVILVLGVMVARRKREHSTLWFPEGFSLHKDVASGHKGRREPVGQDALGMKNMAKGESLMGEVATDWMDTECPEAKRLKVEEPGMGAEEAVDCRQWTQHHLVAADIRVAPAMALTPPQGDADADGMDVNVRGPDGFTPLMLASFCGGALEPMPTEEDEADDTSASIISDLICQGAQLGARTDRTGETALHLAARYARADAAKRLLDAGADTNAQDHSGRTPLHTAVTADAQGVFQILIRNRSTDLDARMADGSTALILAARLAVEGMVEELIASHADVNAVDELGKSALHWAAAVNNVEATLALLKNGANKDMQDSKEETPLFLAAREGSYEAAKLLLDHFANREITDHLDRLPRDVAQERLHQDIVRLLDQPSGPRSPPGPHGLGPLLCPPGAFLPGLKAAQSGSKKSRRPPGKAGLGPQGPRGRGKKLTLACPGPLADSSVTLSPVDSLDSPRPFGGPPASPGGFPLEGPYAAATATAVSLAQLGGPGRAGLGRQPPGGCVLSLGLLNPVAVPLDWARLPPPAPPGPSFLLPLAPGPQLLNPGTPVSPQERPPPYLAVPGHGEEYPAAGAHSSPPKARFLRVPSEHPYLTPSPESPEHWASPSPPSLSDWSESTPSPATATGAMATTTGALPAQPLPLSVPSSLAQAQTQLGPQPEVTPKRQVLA
Torsin-1A-interacting protein 2 (Homo sapiens), sequence (Q8NFQ8 whole entry, looked up): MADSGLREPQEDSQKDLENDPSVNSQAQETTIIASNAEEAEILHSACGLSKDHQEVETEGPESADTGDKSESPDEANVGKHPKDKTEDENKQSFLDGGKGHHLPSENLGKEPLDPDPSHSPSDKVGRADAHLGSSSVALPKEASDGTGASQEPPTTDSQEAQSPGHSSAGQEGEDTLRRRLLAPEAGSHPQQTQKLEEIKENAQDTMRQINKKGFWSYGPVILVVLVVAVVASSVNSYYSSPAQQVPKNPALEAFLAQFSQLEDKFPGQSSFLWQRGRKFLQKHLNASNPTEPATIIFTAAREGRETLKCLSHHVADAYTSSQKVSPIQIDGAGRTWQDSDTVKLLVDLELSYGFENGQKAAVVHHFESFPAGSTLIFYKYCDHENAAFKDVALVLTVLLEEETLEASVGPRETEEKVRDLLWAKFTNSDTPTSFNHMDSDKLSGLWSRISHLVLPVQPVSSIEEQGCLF

Regarding `COC(=O)C(CC#Cc1ccc2c(c1)[C@]1(C(=O)N2)[C@H](C(=O)NC[C@H](O)c2ccccc2)[C@H]2C(=O)O[C@H](c3ccccc3)[C@H](c3ccccc3)N2[C@@H]1c1ccc(OCCO)cc1)C(=O)OC`, the composite z-score in [1] was found to be 1.54; in assay [5] it was 3.62; in assay [7] it was 0.14; in assay [8], 1.87; in [9], 1.05; in assay [10], 0.345. For the same molecule, the z-score in assay [2] was 2.7 (inactive); in assay [3], 1.16 (inactive); in assay [4] it was 3.93 (inactive); in assay [6], -0.207 (inactive).
With `O=C1OCCC=C[C@H]2OC34C=CCN(Cc5ccccc5)C(=O)[C@H]3N(CCCCCCO)C(=O)[C@@H]4C12` (stereo not given in full), the composite z-score is 0.831 in assay [1]; 3.21 in assay [5]; -0.42 in assay [7]; -0.485 in assay [8]; 0.127 in assay [9]; -0.309 in assay [10]. For the same molecule, the z-score is 0.104 (inactive) in assay [2], -0.0853 (inactive) in assay [3], -0.0696 (inactive) in [4] and 0.801 (inactive) in assay [6].
With `COc1ccc(C(=O)Nc2cccc(CN3C(=O)[C@@]4(O[C@@H](CCn5cc(CCO)nn5)[C@H]([Si](C)(C)c5ccc(OC)cc5)[C@H]4C)c4ccccc43)c2)cc1`, the composite z-score in assay [1] is 1.55; in assay [5], 2.06; in assay [7], 0.0361; in assay [8] it was 1.2; in assay [9] it was 1.11; in assay [10] it was 0.0511. Further, the z-score in assay [2] was 1.65 (inactive); in assay [3] it was -14 (active); in assay [4], 0.984 (inactive); in assay [6], -1.02 (inactive).
Consider `[N-]=[N+]=Nc1ccccc1[C@@H]1OC(c2ccc(OCCCO)cc2)=N[C@]1(CCS(=O)(=O)c1ccccc1)C(=O)N1CCOCC1`, for which the composite z-score came out at 1.55 in assay [1]; 3.59 in assay [5]; 0.515 in assay [7]; 0.417 in [8]; 1.06 in [9]; 0.65 in assay [10]. Moreover, the z-score is 1.32 (inactive) in assay [2], 1.91 (inactive) in assay [3], 1.72 (inactive) in [4] and 0.376 (inactive) in assay [6].
On to `CCCCC=C[C@@H](NC(=O)c1ccc(C(=O)OC)cc1)c1ccccc1`, for which the composite z-score in assay [1] is 1.29; in [5], 2.46; in assay [7], 0.145; in assay [8], 0.454; in assay [9], 1.02; in assay [10], -0.0936. Moreover, the z-score in [2] was -0.381 (inactive); in [3] it was -1.22 (inactive); in assay [4], 0.771 (inactive); in assay [6], -0.894 (inactive).
With `CC(=O)NCCCC[C@@H]1NC(=O)[C@H]2C[C@@H](C(=O)NCCCCCC[N+](C)(C)C)[C@@H](c3cccc(OCCO)c3)N2C1=O`, the composite z-score was 1.53 in [1]; 2.98 in assay [5]; -0.16 in assay [7]; 1.19 in [8]; 0.97 in assay [9]; -0.0967 in assay [10]. The z-score is -0.752 (inactive) in [2], 0.0936 (inactive) in [3], -0.425 (inactive) in assay [4] and 1.23 (inactive) in assay [6].
Turning to `CC(C)(C)N1CC=CC23O[C@@H]4/C=C\CCCOC(=O)C4[C@H]2C(=O)N(CCO)[C@@H]3C1=O` (stereo not given in full), the composite z-score in assay [1] is -0.344; in assay [5], 1.94; in assay [7], -0.241; in assay [8], -0.551; in assay [9], -0.871; in assay [10] it was -0.272. Also, the z-score in assay [2] was 0.478 (inactive); in assay [3], 0.224 (inactive); in assay [4] it was -0.1 (inactive); in assay [6], 1.54 (inactive).
As to `N#Cc1ccc(NN2C(C(O)c3cccs3)C=CC3C(=O)N(c4ccccc4)C(=O)C32)cc1` (stereo not given), the composite z-score is 0.843 in assay [1]; 3.35 in assay [5]; -0.0768 in [7]; -0.187 in assay [8]; 0.708 in assay [9]; -0.0357 in assay [10]. Moreover, the z-score in assay [2] was -1.34 (inactive); in assay [3] it was 1.73 (inactive); in [4] it was 2.72 (inactive); in assay [6], -0.445 (inactive).
As for `C=CCOC(=O)[C@H]1[C@@H]2C(=O)O[C@@H](c3ccccc3)[C@@H](c3ccccc3)N2[C@@H](c2ccc(OCCOC(=O)[C@@H]3C[C@@H]4C(=O)N5CCC[C@H]5C(=O)N4[C@@H]3c3ccc(O)cc3)cc2)[C@]12C(=O)Nc1ccccc12`, the composite z-score was 1.53 in assay [1]; 2.63 in [5]; -0.0984 in assay [7]; 1.15 in assay [8]; 0.799 in assay [9]; -0.096 in assay [10]. The z-score in [2] was 0.821 (inactive); in [3] it was 1.64 (inactive); in [4] it was 3.79 (inactive); in [6] it was 0.621 (inactive).
Regarding `Cc1ccc(S[C@]2(C(=O)NCc3ccccc3)CC(=O)N(Cc3ccccc3)[C@@H]2c2ccc(CO)cc2)cc1`, the composite z-score was 1.55 in assay [1]; 3.04 in assay [5]; -0.001 in assay [7]; -0.9 in assay [8]; -0.91 in assay [9]; -0.272 in [10]. Besides, the z-score in [2] was -0.349 (inactive); in assay [3], -0.288 (inactive); in assay [4], -0.0702 (inactive); in [6], -0.927 (inactive).
Regarding `CCOC(=O)C[C@H]1[C@H](OC(=O)c2ccc(C(=O)c3ccccc3)cc2)[C@@H](NC(=O)C2CCCCC2)c2cc(OCCCO)ccc2N1C(=O)c1ccccc1`, the composite z-score is 1.55 in assay [1]; 2.04 in assay [5]; -0.02 in assay [7]; 0.45 in assay [8]; -0.215 in assay [9]; 0.0546 in assay [10]. The z-score was -0.326 (inactive) in assay [2], 0.358 (inactive) in [3], -0.155 (inactive) in assay [4] and -1.15 (inactive) in [6].
As for `C=CCC(OC(C)=O)[C@@H]1[C@@H](N(Cc2cccc3ccccc23)C(=O)c2ccc(C)cc2)c2cc(OCCCO)ccc2N1C(=O)Cc1ccc(OC)cc1` (stereo not given in full), the composite z-score in [1] is 0.479; in assay [5] it was -0.204; in assay [7], -0.128; in assay [8] it was 0.146; in assay [9], -0.139; in assay [10], -0.0828. In addition, the z-score was -3.36 (inactive) in [2], 0.365 (inactive) in assay [3], -1.4 (inactive) in [4] and 0.761 (inactive) in assay [6].
Regarding `[N-]=[N+]=Nc1ccccc1C[C@]1(C(=O)NCCN2CCOCC2)N=C(c2ccc(OCCCO)cc2)O[C@H]1c1ccccc1`, the composite z-score in [1] came out at 1.31; in assay [5] it was 3.24; in assay [7], 0.0029; in assay [8] it was 0.599; in assay [9], 0.482; in [10], 0.0756. The z-score in assay [2] was 3.66 (inactive); in assay [3] it was -1.17 (inactive); in assay [4] it was -1.78 (inactive); in [6], 0.681 (inactive).

The record behind these values is PubChem BioAssay.
